# Compound activity: PubChem BioAssay, National Center for Advancing Translational Sciences (NCATS)
# AmpC inh no detg: qHTS Inhibitors of AmpC Beta-Lactamase (assay without detergent) | AmpC nitrocefin hydrolysis, absorbance 480 nm, 0.0001% Triton | AID 485341, 2010 | Potency, µM (top dose mostly 57.1 µM), for the others: top-dose activity change, negative = inhibition, hits mostly inhibitors | hit rate 0.52% among 330,000;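 further: plate controls were no compound for no effect and no enzyme for full effect; nearly all actives have a fitted effect of over 20% in size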
# Target sequence (P00811 whole entry, looked up): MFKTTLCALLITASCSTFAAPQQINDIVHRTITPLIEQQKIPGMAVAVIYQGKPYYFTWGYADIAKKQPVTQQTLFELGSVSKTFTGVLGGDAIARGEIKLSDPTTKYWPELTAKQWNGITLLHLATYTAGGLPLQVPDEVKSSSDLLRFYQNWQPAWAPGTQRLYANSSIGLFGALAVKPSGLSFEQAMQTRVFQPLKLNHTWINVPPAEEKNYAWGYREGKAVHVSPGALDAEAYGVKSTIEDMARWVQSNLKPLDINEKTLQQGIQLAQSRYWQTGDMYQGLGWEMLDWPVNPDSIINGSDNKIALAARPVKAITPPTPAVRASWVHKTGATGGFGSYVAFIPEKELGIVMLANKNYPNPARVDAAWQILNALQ
#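 20 mM phosphate pH 7.0 + 0.01% (detergent screen) or 0.0001% Triton X-100; 5.3 nM AmpC reagent; cpd preinc 15 min RT; nitrocefin (800 uM stock) to start; A480 q20 s × 4 min; Activity was normalised to no-enzyme and no-compound control wells.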
# AMA1 RON2 block: qHTS for Inhibitors of AMA1-RON; Towards Development of Antimalarial Drug Lead: Primary Screen. AlphaScreen AMA1-biotinylated RON2 peptide binding. Plasmodium falciparum AMA1 (3D7) - RON2 peptide interaction. Potency, µM (top dose mostly 58.2 µM), without a hit: at the highest dose activity change, negative = inhibition, actives largely listed as inhibitors. hit rate 0.2% among 360,000;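 further: 0% = vehicle wells and -100% = peptide control; nearly all actives have a fitted effect of over 45% in size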
#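 AMA1 (3D7) with his tag at 25 nM final met compounds first, then biotinylated RON2 peptide at 25 nM; detection used donor plus acceptor beads, 10 µg/mL apiece, read by AlphaScreen after 30 min at room temperature.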
# Pf growth 96h: Primary qHTS for delayed death inhibitors of the malarial parasite plastid, 96 hour incubation. Potency, µM (series often up to 28.7 µM), for inactives: at the top dose activity change, negative = inhibition, most hits filed as inhibitors. hit rate 6.9% among 320,000. P. falciparum luciferase reporter growth, 96 h. AID 504834, 2011
#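 Readout is luminescence from an integrated firefly luciferase in P. falciparum. Red cells, 2% hematocrit and 0.05% parasitemia final, were cultured with compound through two parasite generations (96 hours) at 37 C, 5% CO2.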
# AmpC detergent: qHTS Inhibitors of AmpC Beta-Lactamase (assay with detergent); AID 485294, 2010; Potency, µM (series often up to 114 µM), without a hit: at the highest dose activity change, negative = inhibition, hits mostly inhibitors; hit rate 0.041% among 370,000; AmpC hydrolysis of nitrocefin, absorbance 480 nm, 0.01% Triton; P00811;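 further: 0% = no-compound wells and -100% = no-enzyme wells; nearly all actives have a fitted effect of over 25% in size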
#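 AmpC (5.3 nM in the dispensed reagent) in 20 mM phosphate pH 7.0 with 0.01% (detergent screen) or 0.0001% Triton X-100 was preincubated with compounds for 15 min at room temperature. Nitrocefin was then added from an 800 uM solution, and hydrolysis was followed at 480 nm.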
# Pf growth 48h: Primary qHTS for delayed death inhibitors of the malarial parasite plastid, 48 hour incubation. Potency, µM (doses to about 28.7 µM), inactives show top-dose activity change, negative = inhibition, hits mostly inhibitors. P. falciparum luciferase growth in erythrocytes, 48 h. hit rate 5.9% among 310,000
#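 First compound was added to culture medium, then infected red cells at 0.1% parasitemia and 2% hematocrit (final). After incubation at 37 C under 5% CO2, luciferase detection reagent was dispensed and light output recorded.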
# HCV inhibitor: qHTS Assay for Inhibitors of Hepatitis C Virus (HCV) | Huh7.5.1 HCVcc-Cre infection, luciferase reporter, 44 h | Potency, µM (top dose mostly 41.8 µM), inactives show top-dose activity change, negative = inhibition, actives largely listed as inhibitors | hit rate 3.4% among 340,000 | AID 651820, 2012
#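 A cell-based infection assay in which seeded cells (1,000 per well) receive test compound after 4 h, are inoculated with HCVcc-Cre at approximately 0.5 moi, and are incubated 44 h before luminescence detection.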
# * hit, by the source's call; ? = inconclusive; / = not tested or not shown; [ ] = another dose, or the depositor's remark. In the library only some 11% were active in any assay of this set; here they are far more common. The call rests on the fitted dose curve; in most records, active means well fitted curve in the direction sought with a large enough effect; inconclusive means small, poorly fitted or top-dose-only effect, or another doubt; inactive means no such curve, though single readings can be large; an effect the other way counts as inactive or inconclusive. Unless noted, on the % scale 0 is the no-effect control and ±100 the full control effect; potency means the concentration at half of the fitted maximal effect.
SMILES,AmpC inh no detg,AMA1 RON2 block,Pf growth 96h,AmpC detergent,Pf growth 48h,HCV inhibitor
Cc1sc2ncnc(N3CCC(C(=O)Nc4ccccc4C(C)(C)C)CC3)c2c1C,56.2%,3.6%,?,?,11.7µM*,2.0%
COC(=O)c1[nH]c2ccc(C)cc2c1NC(=O)CN1CCN(c2ccccc2)CC1,43.9%,-2.6%,/,?,10.4µM*,?
C=CCNc1nc(C(F)(F)F)nc2c1nnn2Cc1ccccc1Cl,-22.8%,26.1%,?,-10.3%,-0.8%,0.8%
CC(C)c1onc(C(=O)NCc2ccc(Cl)cc2)c1[N+](=O)[O-],-14.9%,9.4%,-9.4%,-1.9%,?,-4.7%
COc1ccc(CNc2nc(-c3ccco3)nn2S(=O)(=O)c2ccc3ccccc3c2)cc1OC,/,/,/,13.2%,/,/
c1ccc(-c2nc(NCC3CCCO3)c3oc4ccccc4c3n2)cc1 (configuration not stated),14.7%,-6.4%,14.7µM*,-12.3%,/,?
CCOC(=O)c1c(C)[nH]c(C)c1S(=O)(=O)N1CCCC(C(=O)Nc2ccc(F)cc2F)C1 (configuration not stated),/,/,/,-0.6%,/,/
Nc1nc(Nc2ccccc2F)sc1C(=O)c1ccc(Cl)cc1,/,/,/,2.3%,/,/
CCOC(=O)C1CCCN(C2=NC(=O)/C(=C/c3ccc(OC)cc3OC)S2)C1 (configuration not stated),38.2%,-2.3%,16.7%,-1.4%,6.57µM*,?
CCCC[C@H](CC)CN1CN(C[C@@H](CC)CCCC)CC(C)(N)C1,/,/,?,/,-20.3%[12.8 µM],/
Cc1ccc(-c2cc(NC(=O)CCl)n(-c3ccccc3)n2)cc1,-26.8%,-3.9%,3.6%[5.75 µM],8.9%,10.5%,?
NC(=S)N/N=C/c1ccc(C23CC4CC(CC(C4)C2)C3)cc1,-43.6%,89.1%,?,?,2.62µM*,?
CCOC(=O)c1c(NC(=O)/C=C/C(=O)O)sc(C)c1-c1ccc(C)c(C)c1,-7.9%,9.8%,17.3%,-6.0%,9.28µM*,-1.4%
CC1CCCN(S(=O)(=O)c2ccc(C(=O)Nc3nnc(-c4ccco4)o3)cc2)C1 (configuration not stated),-42.9%,55.1%,?,-12.9%,11.7µM*,?
Cc1sc2ncnc(N3CCC(C(=O)Nc4nc(-c5cccs5)cs4)CC3)c2c1C,-40.8%,-4.7%,10.4µM*,0.0%,?,?
Cc1cccc(Cn2c(CNS(=O)(=O)c3ccc4c(c3)CCCC4)nc3cccnc32)c1,/,/,/,3.5%,/,/
CCC12CCCN3CCc4c(n(c5ccccc45)C(O)(C(=O)OC)C1)C32 (configuration not stated),-23.1%,-9.9%,-5.7%,0.3%,-14.7%,9.3%
CCOc1ccc(C(NC(C)=O)c2ccc(OC)c(OC)c2)cc1 (configuration not stated),-1.2%,-1.7%,1.47µM*,0.6%,-6.4%,10.2%
CCOc1ccc(CCNC(=O)c2cnc3sc(N4CCC(C)CC4)nn3c2=O)cc1,/,/,/,4.9%,/,/
CCN(CC)c1nc(SCCOC(=O)Nc2ccccc2)nc(N(CC)CC)n1,-30.2%,47.6%,10.4µM*,-1.4%,?,?
CCC1=C2CC[C@H]3C(=O)N(C)C(=O)[C@H]3[C@H]2[C@@]2(Cc3ccccc3)C(=NCC(=O)OC)OC(=O)N2C1=O,23.9%,3.1%,?,-7.0%,32.3%,59.7%
COc1cccc(CNC(=O)c2ccc(-c3nc(CS(=O)c4ccccc4)c(C)o3)cc2)c1 (configuration not stated),/,/,/,-0.6%,/,/
CCC1=C(OC(=O)N(CC)CC)N2C(=O)OC(=NCc3ccccc3)[C@]2(C)[C@H]2C1=CC[C@H]1C(=O)N(CC(=O)OC)C(=O)[C@H]12,168.8%,13.7%,9.28µM*,-7.7%,8.28µM*,4.0%
COc1ccc(/C=C/C(=O)NCC(c2ccc(F)cc2)N2CCOCC2)cc1OC (configuration not stated),71.0%,0.0%,?,0.1%,8.28µM*,-3.8%
COc1ccccc1N1C(=O)CC(Sc2nccc(C)n2)C1=O (configuration not stated),-16.6%,-10.8%,1.8%,?,16.4%,22.8%
SMILES,AmpC inh no detg,AMA1 RON2 block,Pf growth 96h,AmpC detergent,Pf growth 48h,HCV inhibitor
Cc1ccc(NC(=O)c2sc3nc(N4CCOCC4)c4c(c3c2N)CC(C)(C)OC4)cc1,-13.0%,-9.8%,68.9%,4.3%,?,-16.3%
COc1ccccc1Nc1nc(NCCC(C)C)nc(N)c1[N+](=O)[O-],-29.2%,4.5%,?,4.1%,3.7µM*,12.6µM*
O=C(CN1c2ccccc2S(=O)(=O)c2ccccc21)Nc1ccccc1Cl,/,/,/,-0.1%,/,/
COc1ccccc1CN1CC(C(=O)N(C)CCc2nc3ccc(F)cc3[nH]2)CCC1=O (configuration not stated),20.2%,-5.2%,10.4µM*,-7.2%,-12.1%,8.5%
Cc1ccc(-c2[nH]nc3c2C(c2ccccc2OC(=O)N2CCOCC2)C(C#N)=C(N)O3)cc1 (configuration not stated),-17.6%,7.0%,10.4µM*,2.7%,?,/
COc1ccc2[nH]c(S(=O)Cc3ncc(C)c(OC)c3C)nc2c1 (configuration not stated),-26.2%,19.6%,5.86µM*,-28.2%,/,-7.3%
O=S(=O)(NN1CCOCC1)c1ccc(Br)cc1,-14.9%,3.1%,1.2%,3.5%,5.8%,-2.5%
CC(C)c1ccc(C(=O)Nc2cccc3cccnc23)cc1,/,/,/,-1.9%,/,/
CC(Nc1nc(-c2cccnc2)nc2ccccc12)c1ccc(F)cc1 (configuration not stated),-22.7%,-19.3%,6.57µM*,-7.6%,4.65µM*,8.91µM*
Cc1ccc(NC(=O)c2ccc3c(c2)OCCO3)cc1C,-23.1%,-5.2%,10.5%,9.8%,182.5%,?
CS(=O)(=O)c1ccc(C(=O)NCC2(N3CCOCC3)CCCCC2)cc1,-15.2%,-0.5%,/,/,/,0.1%
O=C(Nc1cc(S(=O)(=O)N2CCCCC2)ccc1Cl)c1ccccc1NS(=O)(=O)c1ccc(F)cc1,-40.6%,1.9%,?,-6.6%,0.0%,10µM*
OC(COCc1cccs1)CN1CCCCCC1 (configuration not stated),100.3%,-1.9%,5.2%,?,13.1µM*,-21.8%
CCOc1ccc(NC(=O)CS(=O)(=O)Cc2nc(-c3ccc(C)cc3)oc2C)cc1,/,/,/,7.6%,/,/
CCOC(=O)c1sc2nc(CC(=O)OC)nc(NCc3ccco3)c2c1C,7.8%,15.1%,-23.3%,?,2.62µM*,?
Cc1noc2ncnc(N3CCCC(C(=O)Nc4cccc(C(F)(F)F)c4)C3)c12 (configuration not stated),/,/,/,-0.5%,/,/
CCNC(=S)N/N=C(\C)c1ccc2ccccc2c1OC(F)F,-39.5%,39.8%,?,-2.9%,10.4µM*,?
